Among the data in PubChem BioAssay AID652264 (National Center for Advancing Translational Sciences (NCATS), 2013) are Potency values, retold here.

Activity calls are given as the source filed them.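 Rule for the calls: active = compounds blocking cell cycle progression with a potency of 5000 nM or lower; inconclusive = potency above 5000 nM but under 10000 nM; inactive = the rest.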

This test is described as follows: qHTS for Inhibitors of Ubiquitin-specific Protease USP2a Using CHOP2 as the Reporter: Cell Cycle. As to conditions: HCT116 cell cycle arrest, propidium iodide DNA content, 16 h. The text has this: Homeostasis of cellular proteins is maintained through a combination of synthesis and degradation. The pathway that accounts for the majority of protein degradation is the ubiquitin-proteasomal pathway. Ubiquitin (Ub) is highly conserved in all cells and the generation of a multi-Ub chain typically targets proteins for degradation by the proteasome. However, ubiquitination is highly reversible and dynamic. Deubiquitination, the reverse process, is catalyzed through the action of enzymes referred to as isopeptidases or deubiquitinating enzymes (DUBs). This group of enzymes is collectively responsible for maintaining adequate pools of free ubiquitin and regulating the ubiquitination status of cellular proteins. The class of DUBs referred to as the ubiquitin-specific proteases (USP) family functions endoproteolytically to cleave Ub chains from a wide range of protein substrates. […] Cells in G2 have twice the fluorescence as cells in G1, and the Acumen allows the cells to be binned by their individual fluorescence properties. Therefore, in the presence of an active USP2 inhibitor the fluorescence of a cell would be lower since it would not progress from G1 to S and then G2. […]
HCT116 cells at 600 cells/well were plated in 96-well plates and allowed to adhere overnight (37C, […]). […] Intensity of the DNA stain per cell was quantified using the Acumen plate reader. […]
As for `Cc1ccc(S(=O)(=O)Nc2cc(C(F)(F)F)ccc2C(=O)Nc2nc(-c3ccccc3)cs2)cc1`, the Potency is 2000 nM (active).
